This is part of a sample that, as a whole, favours compounds with a hit. Of some 83,000 tested, about 20% had one in any assay.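 For each line, cells grew in 96-well plates with the test compound present at a single concentration for 48 hours.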 Values without a mark were called inactive. Activity calls are given as the source filed them.
test system: SW-620 colon; assay: NCI-60 one-dose screen, 48 h (100 = growth as untreated, 0 = no growth, -100 = all killed); conditions: 10 µM unless noted
Protocol: Growth inhibition of the SW-620 human tumor cell line is measured as a screen for anti-cancer activity. Cells are grown in 96 well plates and exposed to the test compound for 48 hours. Compounds are tested at a single concentration, which is 10^-5 M for most compounds. The reported endpoint is percent growth (GI% or GIPRCNT), where numbers from 0 - 100% represent growth inhibition, and numbers from -100% - 0 represent cell death. For example, a value of 40 represents 60% growth inhibition. A value of 0 means no net growth occurred over the course of the experiment. A value of -40 indicates 40% of cells at the beginning of the experiment died by the end of the experiment. A value of -100 means all cells are dead at the end of the experiment.
NCI-60 Human Tumor Cell Lines Screen was performed using the standard one-dose NCI protocol, which is described in more detail at https://dtp.cancer.gov/discovery_development/nci-60/default.htm.
Compounds with GIPRCNT values below 10 were considered active. Activity score was based on GIPRCNT using the following formula: […]
Score is 0 for GIPRCNT values of 100 or above, 50 for GIPRCNT values of 0, and 100 for GIPRCNT values of -100.

SMILES | growth
CN(C)S(=O)(=O)c1oc(-c2ccccc2)nc1C#N | 0.559% (active)
CS(=O)(=O)Nc1ccc(-c2nn(-c3ccc(S(C)(=O)=O)cc3)cc2/C=C/C(=O)c2ccc(NC(=O)CO[N+](=O)[O-])cc2)cc1 | 113%
O=C1Nc2ccccc2Oc2ccc(S(=O)(=O)CC3CO3)cc21 (stereo not given) | 17.9%
O=C(CCCN1C(=O)/C(=C/c2ccccc2F)SC1=S)N1CCOCC1 | 95.2%
Nc1cc(-c2c[nH]c3ccccc23)nc2cc(-c3c[nH]c4ccccc34)nn12 | -25.1% (active)
COc1ccc([C@@H]2c3[nH]c4ccccc4c3CC3C(=O)N(C4CCN(Cc5c(F)cccc5F)CC4)CC(=O)N32)c(OC)c1 (stereo not given in full) | 64.6% [5.26 µM]
CCCCN1C(=O)/C(=c2\sc3n(c2=O)C2C(NN=3)N(CC)C(=O)N2CC)c2cc(Cl)ccc21 (stereo not given) | 58.2%
Nc1nc(N)c2c(n1)NC(c1ccc(C(F)(F)F)cc1)CC(c1ccc(Nc3nc(NCCO)nc(Nc4ccc(Cl)cc4)n3)cc1)=N2 (stereo not given) | -66.6% (active)
COc1cc(-c2ccc3ncnc(NC(C)c4ccccc4)c3c2)cnc1OC (stereo not given) | 69.2%
C#Cc1nc(C2=C(C)C(OC(C)=O)/C(=N/OC(C)=O)C2)cs1 (stereo not given) | 8.98% (active)
COc1cccc(-c2nn(-c3ccccc3)cc2-c2ccnc(N3CCN(C(=O)Nc4ccc(F)cc4)CC3)c2)c1 | 74.1%
CCOC(=O)c1c(Nc2ccccc2)nn2c(N)c(C#N)c(-c3ccc(OC)cc3)nc12 | 94.7%
N#Cc1nc(-c2ccccc2)oc1S(N)(=O)=O | 21.1%
c1ccc2c(NCCCN3CCOCC3)c3oc4ccccc4c3nc2c1 | -0.873% (active)
Nc1c(C(=O)Nc2ccc(Cl)cc2)sc2nc(-c3cnccn3)cc(-c3cccs3)c12 | 66.3%
CCOC(=O)c1sc(N)c(C(=O)OCC)c1C | 71.6%
N#Cc1c(-c2ccc(F)cc2)nc2c(C#N)c(Nc3ccccc3)nn2c1N | 106%
CS(=O)(=O)c1ccc(-c2nc3ccccn3c2-c2nc3ccc([N+](=O)[O-])cc3[nH]2)cc1 | 93.2%
COc1ccc(/C=C/C(=O)c2ccc(NC(=O)CSc3nnc(-c4ccc5nc(-c6ccc(Cl)cc6)[nH]c5c4)o3)cc2)cc1 | 106%
CC(=O)Oc1ccccc1C(=O)Nc1ccc(C(=O)/C=C/c2cccs2)cc1 | 107%

SMILES | growth
N#Cc1nc(-c2ccccc2)oc1N1CCC(CO)C1 (stereo not given) | 98.4%
Nc1cc(-c2c[nH]c3ccc(F)cc23)nc2cc(-c3c[nH]c4ccc(F)cc34)nn12 | 4.64% (active)
COc1ccc(C(=O)c2cc(C(=O)/C=C/c3c(Cl)cccc3Cl)c3cc(C)ccn23)cc1 | 95.5%
CC(C)(O)c1cncc(-c2ccc3ncnc(N4CCc5cc(F)c(Cl)cc54)c3c2)c1 | 40.1%
O=C(CSc1nc2sc3c(c2c(=O)n1-c1ccc(Cl)cc1)CCCC3)NNC(=O)Nc1cccc(C(F)(F)F)c1 | 22.1%
N#Cc1ccc(C(=O)CSc2nc(Nc3ccc(S(N)(=O)=O)cc3)c3ccccc3n2)cc1 | 103%
Cc1cccc2sc(/N=C(\N)C(Cl)(Cl)Cl)nc12 | 103%
CCOC(=O)c1c(Nc2ccccc2)nn2c(N)c(C#N)c(-c3ccc(Cl)cc3)nc12 | 65.8%
COc1cc(N=Cc2sc(Nc3nccs3)nc2O)cc(OC)c1OC | 97.3%
CCOC(=O)c1c(Nc2ccccc2)nn2c(-c3ccco3)c(C#N)cnc12 | 94.7%
COc1ccc(/C=N/NC(=O)c2[nH]c3ccc(Br)cc3c2-c2ccccc2)o1 | 21.6%
CCN1C(=S)N(c2ccccc2)C2NC(=O)N(/N=C/C=C/c3ccccc3OC)C21 (stereo not given) | 90.4%
COc1cc(/C=C/C(=O)c2ccc(Cl)cc2)ccc1Oc1nc(NCCO)nc(N2CCOCC2)n1 | 72.4%
O=C(CSc1nnc(-c2ccc3nc(-c4ccc(Cl)cc4)[nH]c3c2)o1)Nc1ccc(C(=O)/C=C/c2ccc(Cl)cc2)cc1 | 103%
Fc1ccc(-c2cc3nc(C(Cl)Cl)nc(-c4ccccc4)n3n2)cc1 | -50.2% (active)
O=C(N/N=C/c1ccc(Br)s1)c1[nH]c2ccc(Br)cc2c1-c1ccccc1 | 23.6%
OC1CCN(CCCOc2c3ccc(Cl)cc3nc3c2oc2ccc(Cl)cc23)CC1 | -82.6% (active)
C/C(=N\NC(N)=O)c1c(O)sc(=O)[nH]c1=O | 97.5%
COc1ccc(NC2=C(Cl)C(=O)C(C)=C(C)C2=O)cc1OC | 101%
NC(=O)c1c(NC(=O)c2ccc(C3CCCCC3)cc2)sc2c1CCC(=O)C2 | 10.4%

Source: PubChem BioAssay (NCI)
